For some of these results: Measured potencies and affinities stand elsewhere.

What all share (parameters): scale not given: direction of the effect not stated beside the values
Test [1] addresses Protein translocase subunit SecA (Escherichia coli (strain K12)) (UniProt P10408). In words: Assay to Identify E. coli SecA ATPase Inhibitors. In kind it is functional. Particulars: 30 µM.
In test [2] the target is T1, Ubiquitin-activating enzyme e1, putative (Leishmania donovani (strain BPK282A1)) (UniProt E9BSI1).
T1 sequence (whole entry): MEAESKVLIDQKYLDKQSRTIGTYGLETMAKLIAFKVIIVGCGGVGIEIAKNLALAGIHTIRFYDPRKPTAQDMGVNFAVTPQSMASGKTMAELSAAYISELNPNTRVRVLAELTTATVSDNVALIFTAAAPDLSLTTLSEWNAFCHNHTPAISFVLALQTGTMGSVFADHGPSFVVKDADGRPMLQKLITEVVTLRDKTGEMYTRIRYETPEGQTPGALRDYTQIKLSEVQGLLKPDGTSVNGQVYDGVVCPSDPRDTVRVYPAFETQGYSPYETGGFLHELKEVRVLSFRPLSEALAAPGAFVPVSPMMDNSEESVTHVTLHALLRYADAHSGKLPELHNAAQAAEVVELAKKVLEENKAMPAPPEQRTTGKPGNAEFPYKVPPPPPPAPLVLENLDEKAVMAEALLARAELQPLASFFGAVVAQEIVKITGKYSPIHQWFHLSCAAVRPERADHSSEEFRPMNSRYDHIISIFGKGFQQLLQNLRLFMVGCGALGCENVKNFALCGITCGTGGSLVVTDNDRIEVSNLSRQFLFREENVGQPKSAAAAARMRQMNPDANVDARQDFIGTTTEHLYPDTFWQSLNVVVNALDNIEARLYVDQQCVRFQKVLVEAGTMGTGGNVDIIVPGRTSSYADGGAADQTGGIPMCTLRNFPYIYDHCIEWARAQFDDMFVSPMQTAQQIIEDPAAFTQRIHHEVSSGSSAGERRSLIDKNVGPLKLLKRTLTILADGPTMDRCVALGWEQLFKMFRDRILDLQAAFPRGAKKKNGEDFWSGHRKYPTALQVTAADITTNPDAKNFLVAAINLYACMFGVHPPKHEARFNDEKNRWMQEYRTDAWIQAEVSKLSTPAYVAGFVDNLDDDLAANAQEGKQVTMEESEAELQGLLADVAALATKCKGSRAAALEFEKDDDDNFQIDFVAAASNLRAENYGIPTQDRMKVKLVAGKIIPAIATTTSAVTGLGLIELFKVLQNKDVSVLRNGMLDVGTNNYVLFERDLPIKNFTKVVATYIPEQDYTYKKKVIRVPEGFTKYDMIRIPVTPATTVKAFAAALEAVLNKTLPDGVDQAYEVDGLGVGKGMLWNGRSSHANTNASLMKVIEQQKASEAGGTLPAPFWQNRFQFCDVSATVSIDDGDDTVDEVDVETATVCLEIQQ
In words: Leishmania donovani Ubiquitin Activating Enzyme (LdE1). In kind it is functional. Particulars: 30 µM.

Test [3] has as its target AMP-activated protein kinase, AMPK (Homo sapiens) (UniProt P54646+O43741+P54619+Q9UGJ0+Q9Y478+Q13131+Q9UGI9). In words: AMP-dependent Kinase enzyme assay. An in vitro enzyme assay that detects ADP turnover that is directly proportional to AMPK activity. This uses naive AMPK that is activated during the assay with MK-8722. In kind it is functional. Particulars: 30 µM.
Test [4] addresses Sialic acid-binding Ig-like lectin 9 (Homo sapiens) (UniProt Q9Y336). As to the kind of experiment: Hs-Siglec9 ALPHAscreen SOP 20170721. Particulars: 10 µM. Background: Bead proximity is the source of the signal in Alpha formats.
The test system of another test is Trypanosoma cruzi. As to the kind of experiment: Trypanosoma cruzi phosphomannomutase and mannose-1-phosphate guanylyltransferase assay. Format: functional. Particulars: 10 µM.
Test [5] deals with T2, Arginase-2, mitochondrial (Homo sapiens) (UniProt P78540).
T2 sequence (whole entry): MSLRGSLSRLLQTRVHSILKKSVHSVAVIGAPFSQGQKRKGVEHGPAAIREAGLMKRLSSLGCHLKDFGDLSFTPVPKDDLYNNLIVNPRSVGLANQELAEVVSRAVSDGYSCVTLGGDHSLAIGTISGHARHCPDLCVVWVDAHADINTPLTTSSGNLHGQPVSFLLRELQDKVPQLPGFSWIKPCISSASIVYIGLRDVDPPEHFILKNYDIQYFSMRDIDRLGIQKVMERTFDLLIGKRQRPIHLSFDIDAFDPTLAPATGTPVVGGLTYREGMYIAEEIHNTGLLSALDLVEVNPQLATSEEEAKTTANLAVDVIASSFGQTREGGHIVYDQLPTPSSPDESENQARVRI
In words: in vitro enzyme assay to detect the production of urea directly proportional to the activity of Arginase II. Further: in the data most compounds retested in dose-response had high values. In kind it is functional. The settings on record: 33.3 µM.

Test [6] concerns the target T3, Proteasome subunit beta (Trypanosoma cruzi) (UniProt O96673).
T3 sequence (whole entry): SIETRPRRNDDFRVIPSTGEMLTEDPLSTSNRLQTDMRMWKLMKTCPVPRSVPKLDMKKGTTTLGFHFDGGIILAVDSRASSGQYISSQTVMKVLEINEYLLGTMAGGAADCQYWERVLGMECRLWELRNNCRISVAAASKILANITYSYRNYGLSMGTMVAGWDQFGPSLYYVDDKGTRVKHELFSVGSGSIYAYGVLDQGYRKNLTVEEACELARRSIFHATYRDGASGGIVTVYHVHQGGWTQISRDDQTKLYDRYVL
As to the kind of experiment: Trypanosoma cruzi proteasome chymotrypsin-like activity (TcProtChymo) assay. Further: in the data most compounds retested in dose-response had high values. Format: functional. The settings on record: 9.37 µM.

A further test is filed under the species Homo sapiens. In words: To identify inhibition of the IFN signalling (Jak-Stat) pathway via expression of an eGFP reporter gene under the control of an IFN-stimulated response element (ISRE) containing MxA promoter. Format: functional. The settings on record: 30 µM. On the technique in general: Reporter assays use an easily measured gene product as a stand-in for the process of interest.

Test [7] deals with T4, Tyrosyl-tRNA synthetase, putative (Trypanosoma cruzi (strain CL Brener)) (UniProt Q4DSP6).
T4 sequence (whole entry): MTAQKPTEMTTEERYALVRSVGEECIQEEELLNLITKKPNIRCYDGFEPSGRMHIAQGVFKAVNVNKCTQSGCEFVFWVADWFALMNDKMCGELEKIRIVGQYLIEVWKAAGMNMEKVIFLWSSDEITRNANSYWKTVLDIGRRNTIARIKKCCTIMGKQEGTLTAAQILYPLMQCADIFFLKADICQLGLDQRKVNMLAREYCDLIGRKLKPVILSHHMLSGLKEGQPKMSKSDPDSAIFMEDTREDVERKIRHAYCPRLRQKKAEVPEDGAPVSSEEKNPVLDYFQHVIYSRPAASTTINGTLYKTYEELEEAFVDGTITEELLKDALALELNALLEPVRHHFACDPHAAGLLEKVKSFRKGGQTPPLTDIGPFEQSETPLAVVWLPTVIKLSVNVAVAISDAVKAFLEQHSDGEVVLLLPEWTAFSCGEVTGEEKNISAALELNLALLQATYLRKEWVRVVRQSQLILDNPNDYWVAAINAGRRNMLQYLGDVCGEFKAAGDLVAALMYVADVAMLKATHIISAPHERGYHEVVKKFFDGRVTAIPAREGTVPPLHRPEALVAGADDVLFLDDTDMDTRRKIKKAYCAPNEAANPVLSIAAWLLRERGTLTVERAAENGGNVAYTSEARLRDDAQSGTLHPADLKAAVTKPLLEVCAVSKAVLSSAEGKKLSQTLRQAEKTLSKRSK
In words: Trypanosoma cruzi tyrosyl tRNA synthetase (TcYRS) _High Tyrosine SOP. Further: in the data most compounds retested in dose-response had high values. In kind it is functional. Particulars: 30 µM.

The target in test [8] is T4, Tyrosyl-tRNA synthetase, putative (Trypanosoma cruzi (strain CL Brener)). In words: Trypanosoma cruzi tyrosyl tRNA synthetase (TcYRS) SOP. Format: functional. Particulars: 30 µM.
The target in test [9] is Chromo domain-containing protein 1 (Saccharomyces cerevisiae (strain ATCC 204508 / S288c) (Baker's yeast)) (UniProt P32657). In words: ScCHD-1 Enzyme Inhibition Assay. Further: in the data most compounds retested in dose-response had high values. In kind it is functional. The settings on record: 30 µM.
Chromo domain-containing protein 1 (Saccharomyces cerevisiae (strain ATCC 204508 / S288c) (Baker's yeast)), sequence (P32657 whole entry, the tested form may be a part): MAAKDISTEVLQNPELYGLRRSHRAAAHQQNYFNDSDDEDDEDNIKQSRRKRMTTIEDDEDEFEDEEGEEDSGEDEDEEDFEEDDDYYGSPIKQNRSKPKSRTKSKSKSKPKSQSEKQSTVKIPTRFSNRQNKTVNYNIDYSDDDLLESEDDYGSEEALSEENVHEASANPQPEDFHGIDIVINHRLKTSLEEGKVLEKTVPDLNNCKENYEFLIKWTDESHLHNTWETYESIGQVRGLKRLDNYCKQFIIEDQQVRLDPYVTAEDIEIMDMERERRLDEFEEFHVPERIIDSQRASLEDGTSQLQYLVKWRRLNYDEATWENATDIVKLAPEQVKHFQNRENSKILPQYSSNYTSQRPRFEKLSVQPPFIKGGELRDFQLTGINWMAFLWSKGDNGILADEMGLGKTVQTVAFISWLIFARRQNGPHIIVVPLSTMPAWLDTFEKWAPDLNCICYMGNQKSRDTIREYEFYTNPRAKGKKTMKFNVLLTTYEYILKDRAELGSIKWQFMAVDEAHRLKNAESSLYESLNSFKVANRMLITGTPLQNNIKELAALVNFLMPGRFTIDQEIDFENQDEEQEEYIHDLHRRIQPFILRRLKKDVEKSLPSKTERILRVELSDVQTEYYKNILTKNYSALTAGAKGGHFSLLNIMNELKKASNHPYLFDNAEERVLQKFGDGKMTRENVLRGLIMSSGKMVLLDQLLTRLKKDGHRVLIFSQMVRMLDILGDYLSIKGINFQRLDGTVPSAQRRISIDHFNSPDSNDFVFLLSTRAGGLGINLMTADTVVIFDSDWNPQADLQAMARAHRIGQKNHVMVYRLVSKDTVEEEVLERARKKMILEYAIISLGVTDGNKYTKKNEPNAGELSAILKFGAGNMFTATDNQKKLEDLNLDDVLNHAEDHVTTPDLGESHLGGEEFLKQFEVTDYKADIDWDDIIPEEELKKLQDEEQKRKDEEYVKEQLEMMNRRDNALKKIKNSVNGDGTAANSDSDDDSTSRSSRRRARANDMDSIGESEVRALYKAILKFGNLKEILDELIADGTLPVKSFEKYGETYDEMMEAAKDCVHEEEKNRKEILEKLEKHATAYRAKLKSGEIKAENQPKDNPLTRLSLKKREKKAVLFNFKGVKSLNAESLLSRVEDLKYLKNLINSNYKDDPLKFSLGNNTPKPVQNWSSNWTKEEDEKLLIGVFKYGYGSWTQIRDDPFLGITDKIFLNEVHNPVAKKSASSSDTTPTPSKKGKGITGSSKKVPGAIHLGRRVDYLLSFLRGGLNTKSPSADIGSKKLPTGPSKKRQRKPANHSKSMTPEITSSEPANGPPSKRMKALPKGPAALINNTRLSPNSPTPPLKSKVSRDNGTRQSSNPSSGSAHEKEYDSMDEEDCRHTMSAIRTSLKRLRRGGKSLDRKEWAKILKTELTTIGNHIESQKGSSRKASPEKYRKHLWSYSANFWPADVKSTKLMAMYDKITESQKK

Protein translocase subunit SecA (Escherichia coli (strain K12)), sequence (P10408 whole entry): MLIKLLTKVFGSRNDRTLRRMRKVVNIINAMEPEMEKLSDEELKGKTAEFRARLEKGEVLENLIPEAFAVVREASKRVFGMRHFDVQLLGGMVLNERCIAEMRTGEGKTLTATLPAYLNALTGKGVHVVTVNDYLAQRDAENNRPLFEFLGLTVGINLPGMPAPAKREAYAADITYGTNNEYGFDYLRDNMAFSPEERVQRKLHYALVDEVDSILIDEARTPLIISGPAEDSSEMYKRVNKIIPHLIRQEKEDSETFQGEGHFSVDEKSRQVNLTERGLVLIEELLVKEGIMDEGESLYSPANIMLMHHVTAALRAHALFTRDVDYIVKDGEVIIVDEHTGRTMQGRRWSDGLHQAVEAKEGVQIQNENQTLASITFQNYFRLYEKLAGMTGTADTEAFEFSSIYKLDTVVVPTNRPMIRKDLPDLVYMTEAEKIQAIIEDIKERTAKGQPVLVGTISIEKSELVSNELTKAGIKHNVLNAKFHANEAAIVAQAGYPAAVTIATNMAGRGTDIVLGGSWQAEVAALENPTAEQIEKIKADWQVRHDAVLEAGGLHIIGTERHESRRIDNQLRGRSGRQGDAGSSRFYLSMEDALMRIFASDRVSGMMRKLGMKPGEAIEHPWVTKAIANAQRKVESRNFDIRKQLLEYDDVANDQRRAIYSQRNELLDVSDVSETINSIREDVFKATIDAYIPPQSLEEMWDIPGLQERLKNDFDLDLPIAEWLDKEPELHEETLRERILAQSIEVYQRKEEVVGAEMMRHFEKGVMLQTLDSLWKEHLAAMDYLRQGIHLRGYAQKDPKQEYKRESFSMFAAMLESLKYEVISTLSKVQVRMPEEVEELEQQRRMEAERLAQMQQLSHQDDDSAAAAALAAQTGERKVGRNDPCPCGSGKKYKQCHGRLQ
Sialic acid-binding Ig-like lectin 9 (Homo sapiens), sequence (Q9Y336 whole entry): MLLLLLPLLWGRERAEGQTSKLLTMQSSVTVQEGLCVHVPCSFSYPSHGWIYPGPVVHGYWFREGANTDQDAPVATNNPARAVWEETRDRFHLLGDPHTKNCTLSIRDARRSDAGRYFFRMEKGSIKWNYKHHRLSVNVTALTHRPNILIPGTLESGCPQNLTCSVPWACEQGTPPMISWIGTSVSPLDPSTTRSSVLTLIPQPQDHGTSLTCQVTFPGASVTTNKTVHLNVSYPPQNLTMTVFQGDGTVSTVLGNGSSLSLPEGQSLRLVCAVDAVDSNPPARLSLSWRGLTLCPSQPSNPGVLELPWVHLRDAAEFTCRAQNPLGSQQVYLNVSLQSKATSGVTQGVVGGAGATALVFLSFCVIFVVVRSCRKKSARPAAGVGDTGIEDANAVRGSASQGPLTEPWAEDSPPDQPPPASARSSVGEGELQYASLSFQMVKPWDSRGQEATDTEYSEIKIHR

As to `COCCN1CCC(NCc2cccc(F)c2)C1` (stereo unspecified), the Percent Effect in [1] was -3.31%; in test [2], 13%; in test [3], -4.27%; in test [4], 0.179%; with Trypanosoma cruzi, -5.24%; in [5], -4.27%. For the same compound, the Percent Effect in test [6] is 8.78%; in the test listed under Homo sapiens, 32.2%; in test [7] it was 5.83%; in test [8] it was 0%; in test [9], -9.86%.
As for `CSCC(C)(O)CNC(=O)c1ccc(Br)cc1C` (stereo unspecified), the Percent Effect was 0.706% in test [1]; 0% in test [2]; 2.08% in test [3]; -6.13% in [4]; -1.27% in the test on Trypanosoma cruzi; -1.74% in test [5]. The Percent Effect in test [6] was 8.15%; in the test filed under Homo sapiens, -5.12%; in test [7] it was 2.15%; in [8], 6.17%; in test [9], 0.55%.
`O=C(Cn1c(=O)n(Cc2ccco2)c2ncccc21)Nc1ccccn1`: the Percent Effect in test [1] is -8.13%; in [2], 1.35%; in test [3], 4.77%; in [4] it was 2.6%; with Trypanosoma cruzi, -6.13%; in test [5], -4.41%. Also, the Percent Effect in [6] was 9.2%; in the test filed under Homo sapiens it was 3.38%; in test [7], 5.38%; in test [8], 1.3%; in test [9], -0.416%.
As for `Cc1ccc(NC(C)C(=O)NCc2cccs2)cc1C` (stereo unspecified), the Percent Effect in test [1] is -1.89%; in [2] it was 16.4%; in test [3], 6.74%; in test [4], 8.58%; in the test on Trypanosoma cruzi, 0.196%; in [5], -4.54%. Moreover, the Percent Effect was 17.8% in [6]; 21.3% in the test filed under Homo sapiens; -1.07% in test [7]; 20% in [8]; -5.22% in test [9].
As to `Cc1ccccc1C1CCCN1C(=O)CN1CC2(CCNCC2)OC1=O` (stereo unspecified), the Percent Effect in test [1] was -4.66%; in test [2], 8.11%; in test [3], -3.53%; in [4], 12.1%; in the test with Trypanosoma cruzi, 6.76%; in test [5], 0%. Also, the Percent Effect in test [6] is 13.1%; in the test listed under Homo sapiens, -1.19%; in [7], 4.76%; in test [8], 9.76%; in test [9], 87.8%.
As for `CC(C)OCCOCc1cccc(NC(=O)NCc2ccncc2)c1`, the Percent Effect is 2.27% in test [1]; 13% in test [2]; -7.84% in test [3]; -0.138% in test [4]; -0.295% in the test with Trypanosoma cruzi; -11% in test [5]. The Percent Effect is 11.5% in [6]; 30.4% in the test filed under Homo sapiens; 6.45% in [7]; 13.6% in [8]; -2.65% in [9].
As for `COc1ccccc1CC(=O)N1CCCC(n2nc(C)cc2C)C1` (stereo unspecified), the Percent Effect was 4.86% in test [1]; 0% in test [2]; 2.98% in test [3]; -5.42% in test [4]; -1.23% with Trypanosoma cruzi; 5.32% in test [5]. For the same compound, the Percent Effect in [6] is 1.06%; in the test filed under Homo sapiens, 2.12%; in [7], -0.493%; in [8], -3.8%; in test [9], -0.887%.
Turning to `CCN(Cc1cccc(Cl)c1)Cn1nc(C)c2c(C)onc2c1=O`, the Percent Effect in [1] was -8.55%; in [2], 8.11%; in [3] it was -4.63%; in test [4], 2.84%; in the test on Trypanosoma cruzi, -3.68%; in [5] it was -0.802%. The Percent Effect in test [6] is -0.18%; in the test filed under Homo sapiens it was 14.3%; in [7] it was 1.48%; in [8], 1.24%; in test [9], -6.67%.
Regarding `Fc1cccc(N2CCCC3(CN(Cc4ccncc4)CCO3)C2)c1` (stereo unspecified), the Percent Effect in test [1] is -2.7%; in [2] it was 5.33%; in [3] it was 13.4%; in test [4], 2.73%; in the test on Trypanosoma cruzi it was -6.5%; in [5], 6.29%. Further, the Percent Effect in test [6] is 8.02%; in the test listed under Homo sapiens, 29.6%; in test [7], 6.38%; in test [8], 11.5%; in test [9] it was -3.18%.
Turning to `O=C(Nc1cnn(CCN2CCOCC2)c1)c1cc(F)ccc1F`, the Percent Effect in test [1] is -1.54%; in test [2] it was 7.89%; in test [3], -3.4%; in [4], 20.5%; with Trypanosoma cruzi, -1.32%; in test [5], 1.53%. Besides, the Percent Effect was -3.17% in test [6]; -12.4% in the test filed under Homo sapiens; 4.41% in test [7]; 9.76% in test [8]; 3.02% in test [9].
Regarding `Cc1cccc(N2CCN(CCNC(=O)c3ccnn3C)CC2)c1`, the Percent Effect in [1] is 0.195%; in test [2], 5.41%; in test [3], -1.81%; in test [4], -4.27%; in the test with Trypanosoma cruzi, -4.88%; in [5] it was 3.75%. Besides, the Percent Effect worked out at 14.6% in test [6]; 6.3% in the test filed under Homo sapiens; 9.9% in [7]; 11% in test [8]; 5.87% in test [9].
